Reference: ChEMBL document CHEMBL3988442, “University of Dundee, Small-Polar-MMV Screening Library” (2021)
In all, about 48,000 compounds went through this assay and about 13,000 (27%) showed an effect of 50% or more. The list shows a part of the results.

Test system: Wolbachia pipientis
Assay: Anti-Wolbachia Cell-Based Screen
Type: functional
Parameters: scale not given: in the data most compounds retested in dose-response had high values
Conditions: 5 µM

Compared with `Cc1ccc(O[C@@H]2C[C@H]3CN(Cc4nccn4C)CCN3C2)cc1.O=C(O)C(F)(F)F.O=C(O)C(F)(F)F`, `Cn1ccnc1CN1C(=O)CO[C@H]2CN(Cc3ccc(F)c(F)c3)C[C@H]21` is higher in “Percent Effect” value: -3.373% for the first, 5.068% for the second.

Compared with `CCC1=N[C@@]2(CC[C@@H]3CN(S(=O)(=O)CC(C)C)C[C@@H]32)C(=O)N1CC1CC1`, `COc1ccc(NC(=O)CCC2CCCN(S(=O)(=O)C3CC3)C2)c(C)c1` (stereo not drawn) is lower in “Percent Effect” value: 6.599% for the first, -10.5% for the second.

First: C[C@@H]1CN(C2CCN(c3ccccc3F)CC2)C[C@]1(C)O
Second: Oc1nc(N2CCOCC2)nc2c1CCN(Cc1ccccc1)CC2
The “Percent Effect” value of the first is lower: -10.13% for the first, 129.9% for the second.

Going from `CC(=O)NC(C)(C)c1noc(C2(C#N)CCCCC2)n1` to `Cc1noc([C@@]23CCO[C@@H]2CCN(Cc2scnc2C)C3)n1.O=C(O)C(F)(F)F`, the “Percent Effect” value rises from -6.661% to 105.3%.

Going from `COc1ccccc1CNCc1nn(-c2ccccc2)c2c1CCC2` to `Cn1nccc1C1CCN(Cc2ccn(-c3ccccc3)n2)CC1`, the “Percent Effect” value rises from -29.63% to -5.293%.

Compared with `Cc1cc(-c2ccccc2C(=O)O)nc(C2CCCN2S(C)(=O)=O)n1` (stereo not drawn), `CS(=O)(=O)N1CCCCCC1c1cc(-c2ccc(F)cc2)no1` (stereo not drawn) is higher in “Percent Effect” value: 105.2% for the first, 132.6% for the second.

Compared with `CC(C)c1noc(C2CCCN2S(=O)(=O)Cc2ccc(F)cc2)n1` (stereo not drawn), `COc1ccc(-c2cc(C3CCCCCN3S(=O)(=O)N(C)C)on2)cc1` (stereo not drawn) is higher in “Percent Effect” value: -21.21% for the first, -9.2% for the second.

Going from `Cc1ncsc1CCN(C)C(=O)C(c1cccnc1)N1CCOCC1` (stereo not drawn) to `Oc1nc(N2CCOCC2)nc2c1CCN(Cc1cccnc1)CC2`, the “Percent Effect” value falls from 2.321% to -6.583%.

Going from `c1nc2onc(C3CC3)c2cc1-c1nnc(C2CC2)o1` to `COc1ccc(-c2cc(-c3nc(CN4CCN(C)CC4)no3)[nH]n2)cc1`, the “Percent Effect” value rises from -6.537% to -0.5802%.

Compared with `O=C(COc1ccc2cccnc2c1)N1CCN[C@H]2CS(=O)(=O)C[C@H]21`, `COc1cccc(C(O)Cn2ncc3ncccc3c2=O)c1` (stereo not drawn) is lower in “Percent Effect” value: 2.711% for the first, -14.22% for the second.

First: COc1ccc(-c2csc(-c3cccc(C(=O)O)c3)n2)cc1OC
Second: COc1ccc(-c2cc(N)on2)cc1OC
The “Percent Effect” value of the first is lower: -12.11% for the first, 106.7% for the second.

Compared with `COc1ccc(-c2cc(C[C@@H]3C[C@H](N(C)C)C3(C)C)no2)cc1`, `COc1ccc(-c2cc(N)on2)cc1` is higher in “Percent Effect” value: 1.876% for the first, 77.55% for the second.

Compared with `COc1ccc(-c2noc(C3=NN(C)C(=O)CC3)n2)cc1OC`, `COc1ccc(OC)c(-n2cnnc2CN)c1` is lower in “Percent Effect” value: -3.216% for the first, -14.69% for the second.

Going from `Cc1nc(CNC(C)c2ccc(S(=O)(=O)N(C)C)cc2)no1` (stereo not drawn) to `CCN(CC)S(=O)(=O)c1ccc(OC)c(NC(=O)CSC)c1`, the “Percent Effect” value falls from -3.104% to -7.74%.

Going from `Cc1cscc1C(=O)NC1CC(=O)N(C(C)C)C1=O` (stereo not drawn) to `Cc1ccc(C(=O)N(C)C)cc1NC(=O)COCC1CC1`, the “Percent Effect” value rises from -19.94% to -15.5%.

Going from `c1cc(CN2CCc3nc(N4CCOCC4)nc(NC4CC4)c3C2)co1` to `Oc1nc(N2CCOCC2)nc2c1CCN(Cc1cccc(F)c1)CC2`, the “Percent Effect” value rises from 2.456% to 117%.

Compared with `Oc1nc(N2CCOCC2)nc2c1CCN(Cc1ccc(F)cc1)CC2`, `Oc1nc(N2CCCC2)nc2c1CCN(Cc1cccnc1)CC2` is higher in “Percent Effect” value: 116.9% for the first, 121.5% for the second.

Going from `Cn1cc(S(=O)(=O)N2CCC(OCCCc3ccccc3)C2)cn1` (stereo not drawn) to `CC(=O)c1ccc(N2CCCC(CO)(CCc3ccccc3)C2)nc1` (stereo not drawn), the “Percent Effect” value rises from -5.129% to 11.39%.

First: CC(C)C(O)C1CCN(c2ccnc(C(=O)NCc3ccco3)c2)CC1 (stereo not drawn)
Second: CC(C)c1ccc(/C=C/CC(=O)NC2CCN(C(N)=O)C2)cc1 (stereo not drawn)
The “Percent Effect” value of the first is higher: -3% for the first, -19.1% for the second.

First: COc1ccc(NC(=O)CSc2ccc3nncn3n2)c(OC)c1
Second: COc1ccc(OC)c(NC(=O)CSc2ccc3nncn3n2)c1
The “Percent Effect” value of the first is higher: 116.1% for the first, 92.9% for the second.

First: COc1ccc(OC)c(CCC(=O)Nc2cc(C)n[nH]2)c1
Second: COc1ccc(NC(=O)CCSc2ccc3nncn3n2)c(OC)c1
The “Percent Effect” value of the first is lower: -33.89% for the first, 100.6% for the second.

Going from `COc1ccc(Cl)cc1NC(=O)CNc1ccn(CC(N)=O)n1` to `COc1cc(Cl)c(C)cc1NC(=O)CNc1ccn(CC(N)=O)n1`, the “Percent Effect” value falls from 12.03% to -71.24%.

Compared with `COc1ccc(NC(=O)CSc2nncn2-n2cccc2)c(OC)c1`, `COc1ccc(NC(=O)CNc2cccc3c2CCCC3)c(OC)c1` is lower in “Percent Effect” value: 89.78% for the first, -2.331% for the second.

Going from `COc1cc(C(C)=O)ccc1SCC(=O)Nc1ccccn1` to `C[C@@H](NC(=O)c1cccnc1)c1onc(-c2ccccc2)c1C(=O)O`, the “Percent Effect” value rises from -8.38% to -0.5339%.

Going from `CCOCC(=O)Nc1cc(-n2nnnc2C2CC2)ccc1F` to `COc1ccc(F)c(CN2CCC3(CCC(=O)N(CC(N)=O)C3)CC2)c1`, the “Percent Effect” value rises from -4.453% to 10.55%.

First: CNC(=O)NC(=O)C(NCc1cccs1)c1ccccc1 (stereo not drawn)
Second: COc1ncc(C2(O)CCN(Cc3ccccc3O)CC2)c(OC)n1
The “Percent Effect” value of the first is lower: -60.87% for the first, -6.313% for the second.

First: Cc1nnc([C@@]23CCO[C@@H]2CCN(Cc2nccs2)C3)o1
Second: Cc1nnc([C@@]23CCO[C@@H]2CCN(Cc2scnc2C)C3)o1
The “Percent Effect” value of the first is lower: 93.98% for the first, 102.2% for the second.

Going from `Cc1noc([C@@]23CCO[C@@H]2CCN(CC2CCOCC2)C3)n1.O=C(O)C(F)(F)F` to `CNC(=O)[C@@]12CCO[C@@H]1CCN(Cc1scnc1C)C2.O=C(O)C(F)(F)F`, the “Percent Effect” value rises from -22.2% to -1.55%.

Compared with `Cc1ncsc1CN1CC[C@H]2OCC[C@@]2(C(=O)N2CCCC2)C1`, `CCS(=O)(=O)N1CC[C@H]2OCC[C@@]2(c2nnc(C)o2)C1` is higher in “Percent Effect” value: -2.591% for the first, 3.137% for the second.

Compared with `Cc1nnc([C@]23COC[C@H]2CN(Cc2nccs2)C3)o1.O=C(O)C(F)(F)F`, `COCc1nn(CC2CC2)c2c1CN(Cc1cncn1C)CC2.O=C(O)C(F)(F)F` is lower in “Percent Effect” value: -6.391% for the first, -13.43% for the second.

First: N#CCCCS(=O)(=O)N1CCCC1CC(=O)c1cccs1 (stereo not drawn)
Second: COc1ncc(C2(O)CCN(Cc3c(F)cccc3F)CC2)c(OC)n1.Cl
The “Percent Effect” value of the first is lower: -18.29% for the first, 1.004% for the second.

Going from `COc1ncc(C2(O)CCN(Cc3cc(F)cc(F)c3)CC2)c(OC)n1` to `COc1ncc(C2(O)CCN(Cc3ccc(F)c(F)c3)CC2)c(OC)n1.Cl`, the “Percent Effect” value falls from 125.6% to 122.5%.

Going from `COc1cc(OC)cc(C2(O)CCN(Cc3nc(C)c(C)o3)CC2)c1` to `COc1cc(OC)cc(C2(O)CCN(Cc3ncc(C)o3)CC2)c1`, the “Percent Effect” value rises from -6.043% to 10.39%.

Compared with `COc1ncc(C2(O)CCN(Cc3cc(F)ccc3F)CC2)c(OC)n1.Cl`, `COc1ncc(C2(O)CCN(Cc3cccc(F)c3F)CC2)c(OC)n1.Cl` is higher in “Percent Effect” value: 106.6% for the first, 130.5% for the second.
